Bioassay records: PubChem BioAssay, National Center for Advancing Translational Sciences (NCATS)
BAZ2B block = BAZ2B (human) inhibition; Q9UIF8; AlphaScreen BAZ2B-H3K14Ac peptide displacement; Potency, µM (doses to about 114 µM), inactives show at the highest dose activity change, negative = inhibition, most hits filed as inhibitors; hit rate 4.4% among 360,000; AID 504333; note: potency is the fitted concentration of half-maximal effect; % is set by controls: 0 for no effect and ±100 for the full control effect; nearly all actives have a fitted effect of over 60% in size
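AlphaScreen displacement: compounds (up to 110uM) incubated 30 min at room temperature with a preformed 50 nM BAZ2B/50 nM biotinylated H3K14Ac peptide complex in PBS pH 7.4 with Tween-20. Donor and acceptor beads at 10 ug/mL final added, 20 min light-protected before reading.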
L3MBTL1 inh = L3MBTL1 (human) inhibition; Q9Y468; AlphaScreen L3MBTL1–H3K9me1 peptide binding; Potency, µM (titrated, usually from 57.1 µM), for inactives: top-dose activity, negative = inhibition, most hits filed as inhibitors; hit rate 0.66% among 230,000; note: potency is the fitted concentration of half-maximal effect; % is set by controls: 0 for no effect and ±100 for the full control effect; nearly all actives have a fitted effect of over 60% in size
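AlphaScreen assay: L3MBTL1 (50 nM final) was preincubated 30 min at room temperature with biotinylated H3(1-15)K9me1 peptide (75 nM final), then 30 min with library compounds; streptavidin donor and nickel chelate acceptor beads (10 ug/mL final) added, 30 min dark.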
HP1b chromo inh = inhibitors of HP1-beta chromodomain binding to methylated histone tails; Potency, µM (series often up to 114 µM), without a hit: top-dose activity change, negative = inhibition, hits mostly inhibitors; AID 540317; hit rate 0.56% among 390,000; AlphaScreen HP1-beta / biotin-H3K9me3 peptide binding; P83916; note: potency is the fitted concentration of half-maximal effect; nearly all actives have a fitted effect of over 70% in size
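HP1-beta protein (50 nM final) preincubated 30 min at room temperature with biotinylated H3(1-18)K9me3 peptide (50 nM) in PBS pH 7.4, 0.01% Tween-20, then compound added for 30 min. AlphaScreen streptavidin donor/nickel chelate acceptor beads (10 ug/mL final), 30 min dark, luminescence read.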
PI5P4K alpha inh = inhibitors of human PI5P4K alpha. P48426. PI5P4Kalpha enzyme, ADP-Glo luminescence, 60 min; hits give low values. max response, %. hit rate 1.2% among 330,000; active = max response of -50% or lower; inconclusive = between -30% and -50%; inactive = -30% or higher; note: value at the top dose of about 77 µM; % is set by controls: 0 for no effect and ±100 for the full control effect
Target sequence (P48426 whole entry, looked up): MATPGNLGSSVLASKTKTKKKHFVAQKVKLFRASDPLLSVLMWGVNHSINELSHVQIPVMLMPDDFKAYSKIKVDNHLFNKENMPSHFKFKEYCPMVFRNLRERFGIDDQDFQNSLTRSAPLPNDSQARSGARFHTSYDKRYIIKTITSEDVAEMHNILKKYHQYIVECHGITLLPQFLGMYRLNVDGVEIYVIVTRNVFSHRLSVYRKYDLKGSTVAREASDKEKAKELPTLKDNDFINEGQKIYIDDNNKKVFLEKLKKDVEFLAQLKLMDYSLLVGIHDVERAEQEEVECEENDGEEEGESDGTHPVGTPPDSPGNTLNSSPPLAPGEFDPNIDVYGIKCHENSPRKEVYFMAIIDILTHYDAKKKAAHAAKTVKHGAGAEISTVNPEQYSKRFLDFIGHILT
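ADP-Glo luminescence end-point after a 60 min room-temperature kinase reaction. PI5P4Kalpha and substrate in HEPES pH 7.4 buffer with EGTA, 0.1% CHAPS and 5% DMSO; ATP at 5 microM final.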
G9a inh = blocks human histone lysine methyltransferase G9a | Q96KQ7 | Potency, µM (titrated, usually from 102 µM), for the others: at the highest dose activity, negative = inhibition, most hits filed as inhibitors | G9a H3K9 monomethylation, AlphaScreen, 2 h | hit rate 8.8% among 350,000; note: potency is the fitted concentration of half-maximal effect; % is set by controls: 0 for no effect and ±100 for the full control effect; nearly all actives have a fitted effect of over 75% in size
Target sequence (Q96KQ7 913-1193 limits assumed): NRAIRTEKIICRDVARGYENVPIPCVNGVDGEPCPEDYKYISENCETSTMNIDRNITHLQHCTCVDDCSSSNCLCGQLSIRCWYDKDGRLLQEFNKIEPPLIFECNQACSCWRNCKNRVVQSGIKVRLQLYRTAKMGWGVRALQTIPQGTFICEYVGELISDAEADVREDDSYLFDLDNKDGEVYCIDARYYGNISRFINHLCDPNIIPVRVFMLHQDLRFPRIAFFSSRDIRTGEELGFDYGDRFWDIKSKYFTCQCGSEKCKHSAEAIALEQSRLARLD
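Using a bead-based AlphaScreen, monomethylated H3K9 product from 2 h room-temperature reactions (G9a 20 nM, peptide 500 nM, SAM 20 uM) was detected with 0.5 ug/mL rabbit anti-H3K9me1 antibody.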
JMJD2A Tudor inh = blocks the human JMJD2A Tudor domain | hit rate 4.4% among 390,000 | Potency, µM (highest dose often 114 µM), inactives show top-dose activity change, negative = inhibition, most hits filed as inhibitors | O75164 | AID 504339 | AlphaScreen JMJD2A-Tudor / H3K4me3 peptide binding; note: potency is the fitted concentration of half-maximal effect; % is set by controls: 0 for no effect and ±100 for the full control effect; nearly all actives have a fitted effect of over 50% in size
Starred values were filed as active, the others as inactive; ? = inconclusive; . = no result given; [ ] = another dose, or the depositor's remark. A selection: hits, their analogues and other compounds. The true share with any hit is near 11%. Unless noted, calls come from the whole dose curve; as a rule, active = well fitted inhibition curve with a large enough effect; inconclusive = small, poorly fitted or top-dose-only effect; inactive = no such curve, though single readings can be large or run the other way.

SMILES	BAZ2B block	L3MBTL1 inh	HP1b chromo inh	PI5P4K alpha inh	G9a inh	JMJD2A Tudor inh
CCN(CC)S(=O)(=O)c1ccc(N2CCCCC2)c(NC(=O)/C(C#N)=C/c2ccc(OC)cc2)c1	-25.2%	-2.8%	22.7%	1.7	0.3%[59 µM]	-8.3%
COc1ccc(-c2nc3ccccc3c(=O)n2Cc2ccc(CNC(=O)CO)cc2)cc1COc1ccc(NC(C)=O)cc1	.	.	.	.	.	79.4µM*
CC(=O)c1cc(-c2ccccc2)n(CCC(=O)NC2CCCCCCC2)c1C	50.1µM*	-3.9%	-28.5%	0.1	0.9%[59 µM]	-30.4%
O=C(N/N=C/c1ccc([N+](=O)[O-])o1)C1CC1	50.1µM*	?	23.6%	-12.2	?	?
CCN(C(=O)C1CCC(CNS(=O)(=O)c2cccc3nsnc23)CC1)c1cccc(C)c1 (stereo unspecified)	-35.1%	.	1.2%	.	?	-27.9%
COc1ccc(CNc2cc([N+](=O)[O-])ccc2OC)cc1	4.5%	22.4%	48.6%	.	19.6%[0.501 µM]	-16.3%
O=C(NNS(=O)(=O)c1ccccc1)C1CCN(S(=O)(=O)c2ccccc2)CC1	3.8%	5.6%	30.5%	-4.2	22.4µM*	-4.3%
CCOc1ccc(N2C(=O)S/C(=C\c3ccc(O)c(OC)c3)C2=O)cc1	-2.4%	0.3%	3.7%	-3.8	1.8%	-8.4%
Cc1ccc(/C=N/N2CCN(Cc3ccc(C)cc3)CC2)cc1	35.5µM*	?	-4.4%	0.5	?	?
CC1CCCC(C)N1/N=C/c1ccccc1Br (stereo unspecified)	?	.	?	6.7	15.3%[2.33 µM]	?
COc1ccc(C2=CC(c3ccc(OC)c(OC)c3)NC(=S)N2)cc1 (stereo unspecified)	-27.2%	-6.2%	58.1%	-3.3	31.6µM*	-7.2%
Cc1ccc(SC2=NS(=O)(=O)c3ccccc32)c(C)c1	.	.	1.3%[57 µM]	.	.	-10.8%[57.1 µM]
COc1ccc(S(=O)(=O)N2CCCCC2)cc1NC(=O)c1ccc([N+](=O)[O-])o1	-5.6%	-7.5%	32.9%	-3.3	1.3%	-5.5%
CC(OC(=O)c1ccccn1)C(=O)Nc1ccc2c(c1)OCCO2 (stereo unspecified)	-2.0%	-8.3%	26.2%	-0.9	?	-1.0%
COC(=O)c1ccccc1NC(=O)Cn1nc(C(F)(F)F)c2c1CCCC2	20.0%	.	68.7%	.	3.6%[59 µM]	28.2%
COC(=O)c1ccc(NS(=O)(=O)c2ccccc2)o1	-31.2%	.	7.9%	5.9	39.8µM*	-27.0%
Oc1cccc(CN2CCOCC2)c1O	.	.	70.8µM*	-15.8	.	10µM*
CCOc1c(Cl)cc(Cl)cc1CNCCNCCO	-32.9%	-5.3%	20.5%	.	50.1µM*	?
O=C(COc1cc(Cl)c(Cl)cc1Cl)Nc1ccncc1	9.4%	-5.3%	-10.0%	0.2	15.5%[12.7 µM]	89.1µM*
COc1ccccc1C1/C(=C(\O)c2ccc3c(c2)OCCO3)C(=O)C(=O)N1CCCN(C)C (stereo unspecified)	0.0%	5.2%	.	.	10.2%[59 µM]	.
COc1cccc2c1cc1c(=O)n(CC(=O)NCc3ccc(C)o3)nc(C)n12	-1.2%	.	28.9%	.	-3.4%[59 µM]	-7.3%
COc1ccccc1-n1cc(-c2ccc(Br)cc2)[nH]c1=S	2.3%	.	-20.3%	-5.8	-1.3%	?
CCOc1ccc(-c2c(=O)n(O)c3ccccc3[n+]2[O-])cc1	56.2µM*	.	4.4%	-9.2	10.3%[2.33 µM]	79.4µM*
CCOC(=O)CCC(=O)Nc1nnc2n1CCS2	?	.	-7.1%[57 µM]	.	12.6µM*	39.8µM*
COc1ccc(CCNC(=O)c2cnn(-c3cccc(C)c3)c2C2CCN(C(=O)OC(C)(C)C)CC2)cc1OC	-0.2%[57.1 µM]	.	0.8%	.	-18.9%[59 µM]	-23.9%
SMILES	BAZ2B block	L3MBTL1 inh	HP1b chromo inh	PI5P4K alpha inh	G9a inh	JMJD2A Tudor inh
CCN(CC)CCN(CC(=O)N(C1CCCCC1)C1CCCCC1)C(=O)c1cccnc1	?	?	36.2%	0.2	50.1µM*	-9.0%
CN(C)S(=O)(=O)c1ccc(/C(O)=C2/C(=O)C(=O)N(Cc3cccnc3)C2c2cccs2)cc1 (stereo unspecified)	-13.0%	6.5%	35.5%	-10.5	39.8µM*	-17.2%
Cc1noc(C)c1-c1ccc2ncnc(NCc3ccco3)c2c1	.	.	.	.	.	-26.9%
Cc1cc(C)c2ccc(=S)[nH]c2n1	-25.9%	-14.6%	22.6%	-18.5	8.91µM*	-21.8%
CCOc1ccccc1CN1CCC(O)CC1	?	.	?	.	-24.4%[12.7 µM]	5.62µM*
CN(C)CCNC(=O)c1ccc(Cn2c(=O)c3cccn3c3cccnc32)cc1	-5.6%	.	58.5%	.	-8.0%[59 µM]	-13.6%
CCc1ccc(NC(=O)[C@H](C)NC(=O)C2CCN(C(=O)[C@@H](N)CC(C)C)CC2)cc1	-9.0%	.	24.9%	-8.7	?	-6.4%
COc1ccc(CNc2ccnc(-c3ccc(N(C)C)cc3)n2)c(OC)c1	.	.	.	.	-3.7%[0.501 µM]	.
COc1ccc(Cn2c(C3CC3)nc3ccc(NC(C)=O)cc3c2=O)cc1	-12.9%	-3.8%	46.7%	-9.2	13.8%[59 µM]	-12.2%
COc1ccc2[nH]c(C(=O)O)c(NS(=O)(=O)c3ccc(OC)c(OC)c3)c2c1	?	.	-1.9%	.	?	?
Cc1ccc(/C=N/NC(=O)c2ccccn2)o1	-1.9%	0.0%	35.6%	1.2	?	-12.6%
CCC(=O)N1c2ccc(S(=O)(=O)CCC(=O)Nc3ccc(Br)c(C)c3)cc2CC1C (stereo unspecified)	.	.	-12.3%	.	14.1µM*	22.4µM*
COc1cc2c(cc1OC)C(C(=O)Nc1ccccn1)C(c1cccnc1)N(C)C2=O (stereo unspecified)	79.4µM*	-1.7%	80.8%	-3.2	.	-12.2%[57.1 µM]
c1coc(-c2ccnc(-n3cccc3)n2)c1	-2.3%	27.0%	22.3%	-4.7	?	-4.1%
Cc1ccc(-c2csc3nc(SCC(=O)Nc4ccc(Cl)c(C(=O)O)c4)[nH]c(=O)c23)cc1	?	.	0.1%[57 µM]	-77.7*	28.2µM*	-28.3%
CC1CCCN(S(=O)(=O)c2ccc(NC(=O)CNC3CCCC3)cc2)C1 (stereo unspecified)	-3.1%	.	23.5%[57 µM]	-0.8	39.8µM*	-10.3%
CCOc1ccc(NC(=S)NNc2ccnc3cc(Cl)ccc23)cc1	?	-29.9%	11.2µM*	3.0	7.08µM*	22.4µM*
COc1ccc(C(NC(=O)c2ccco2)c2ccc(OC)c(OC)c2)cc1OC	9.9%	-2.3%	25.7%	.	3.5%	-6.3%
CN1CCN(c2cc3c(c4c2[nH]c2ccccc24)C(=O)CC(C)(C)C3)CC1	-32.1%	.	20.1%	2.2	56.2µM*	?
O=C(COc1ccccc1Cl)Nc1cc(NC(=O)COc2ccccc2Cl)cc(C(=O)O)c1	50.1µM*	-4.9%	28.2%	-13.8	0.5%	-17.5%
O=C(Cn1cnc([N+](=O)[O-])n1)N/N=C/c1cc(Cl)ccc1O	28.2µM*	17.8µM*	19.4%	0.2	8.3%	31.6µM*
